Among the data in PubChem BioAssay (NCI) are growth values, retold here.

Test systems include SR leukemia; RPMI-8226 leukemia; OVCAR-8 ovarian; OVCAR-5 ovarian; OVCAR-4 ovarian; SK-OV-3 ovarian; IGROV1 ovarian; OVCAR-3 ovarian; HS 578T breast; NCI/ADR-RES ovarian.
What all share (experiment): NCI-60 one-dose screen, 48 h (100 = growth as untreated, 0 = no growth, -100 = all killed)
Common to all, as to settings: 10 µM unless noted

The panel holds about 83,000 compounds, 20% with a hit somewhere; the sample as a whole holds those more often.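 Compound tested at a single concentration for 48 hours in 96-well plates; a percent growth value below 10 was scored as active.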 Values without a mark were called inactive. Active and inactive are the calls of the source.

Consider `COc1ccc(C(O)c2cc3c(N)c(C(=O)Nc4ccccc4)sc3nc2C)cc1` (stereo not given), for which the growth in the test on SR leukemia was -15.3% (active); in the test on RPMI-8226 leukemia, 5.81% (active); in the test on OVCAR-8 ovarian, 8.92% (active); in the test on OVCAR-5 ovarian, 27.1%; in the test with OVCAR-4 ovarian, 42.6%; with SK-OV-3 ovarian, -9.84% (active). Further, the growth with IGROV1 ovarian is 12.6%; with OVCAR-3 ovarian it was -16.7% (active); in the test on HS 578T breast it was 3.96% (active); with NCI/ADR-RES ovarian, 13.7%.
In the case of `O=C(Nc1sc2c(c1C(=O)O)CCCC2)c1cccc(C(F)(F)F)c1`, the growth in the test with SR leukemia was 115%; in the test on RPMI-8226 leukemia, 80.9%; with OVCAR-8 ovarian, 94.6%; in the test with OVCAR-5 ovarian, 98.5%; in the test on OVCAR-4 ovarian, 86.2%; in the test on SK-OV-3 ovarian it was 83.8%. Moreover, the growth in the test with IGROV1 ovarian is 96.3%; in the test on OVCAR-3 ovarian it was 94.3%; with HS 578T breast, 98.2%; with NCI/ADR-RES ovarian, 93.3%.
Take `CCN1C(=O)/C(=c2\sc3n(c2=O)NC2C(N=3)N(CC)C(=O)N2CC)c2ccccc21` (stereo not given): the growth is 22.7% in the test with SR leukemia; 64.9% with RPMI-8226 leukemia; 46.5% in the test with OVCAR-8 ovarian; 53.8% in the test on OVCAR-5 ovarian; 46% in the test with OVCAR-4 ovarian; 70.2% with SK-OV-3 ovarian. Further, the growth in the test on IGROV1 ovarian is 41.6%; with OVCAR-3 ovarian, -12.7% (active); in the test on HS 578T breast, 37%; in the test on NCI/ADR-RES ovarian, 12.1%.
As for `CN1CCN(c2cc(F)c(NC3=C(Cl)C(=O)c4ncccc4C3=O)c(F)c2)CC1`, the growth in the test with SR leukemia is -0.813% (active); with RPMI-8226 leukemia it was -20.7% (active); in the test on OVCAR-8 ovarian it was 1.95% (active); in the test on OVCAR-5 ovarian, -59.8% (active); with OVCAR-4 ovarian it was -99.2% (active); in the test on SK-OV-3 ovarian it was 82.7%. Besides, the growth was -90.4% (active) with IGROV1 ovarian, -98.2% (active) with OVCAR-3 ovarian, -16.5% (active) in the test on HS 578T breast and 37.9% in the test on NCI/ADR-RES ovarian.
As for `O=S(=O)(NCCNc1nccc(-c2c(-c3cccc(F)c3)nc3occn23)n1)c1cccc2ccccc12`, the growth in the test with SR leukemia was 41.6%; in the test with RPMI-8226 leukemia, 21.7%; in the test on OVCAR-8 ovarian, 58.4%; with OVCAR-5 ovarian, 116%; with OVCAR-4 ovarian, 47.8%; in the test with SK-OV-3 ovarian, 69%. The growth with IGROV1 ovarian is 35.4%; in the test with OVCAR-3 ovarian, 71.7%; in the test on HS 578T breast it was 64.9%; in the test on NCI/ADR-RES ovarian, 48.8%.
Consider `O=C(Nc1ccc2cc3ccc(NC(=O)N4CCCCCC4)cc3nc2c1)N1CCCCCC1`, for which the growth is 8.09% (active) in the test with SR leukemia; -36.8% (active) in the test with RPMI-8226 leukemia; -28.3% (active) in the test on OVCAR-8 ovarian; 4.88% (active) in the test with OVCAR-5 ovarian; -44.8% (active) in the test on OVCAR-4 ovarian; -36.7% (active) in the test on SK-OV-3 ovarian. Further, the growth in the test on IGROV1 ovarian is -48.5% (active); with OVCAR-3 ovarian, -69.2% (active); with HS 578T breast, -33.2% (active); with NCI/ADR-RES ovarian it was 36.7%.
For the compound `CC(=O)c1c[nH]c2ccc(-c3ccnc(Nc4ccc(NC(=O)C5CCCC5)c(CN5CCOCC5)c4)n3)cc12`, the growth in the test with SR leukemia is 3.58% (active); with RPMI-8226 leukemia, -42.2% (active); in the test with OVCAR-8 ovarian, 7.02% (active); with OVCAR-5 ovarian it was -11.6% (active); with OVCAR-4 ovarian, -14% (active); with SK-OV-3 ovarian it was 10.6%. The growth in the test with IGROV1 ovarian was -14.8% (active); in the test with OVCAR-3 ovarian, -7.43% (active); in the test with HS 578T breast, -27.7% (active); with NCI/ADR-RES ovarian, -4.77% (active).
As to `CCCCCCCCCCN=C(N)N=C(N)N`, the growth is 37.8% in the test with SR leukemia; 34.8% with RPMI-8226 leukemia; 43.5% in the test on OVCAR-8 ovarian; 64.1% in the test on OVCAR-5 ovarian; 44.9% in the test with OVCAR-4 ovarian; 52.3% with SK-OV-3 ovarian. For the same compound, the growth is 12.1% in the test with IGROV1 ovarian, 41.9% in the test on OVCAR-3 ovarian, 55% with HS 578T breast and 79.5% in the test on NCI/ADR-RES ovarian.
With `CC(C)(C)CC(C)(C)Nc1c(-c2ccc(C(F)(F)F)cc2)nc2cnccn12`, the growth in the test with SR leukemia was 59.8%; with RPMI-8226 leukemia it was 62.9%; in the test on OVCAR-8 ovarian it was 89.2%; in the test on OVCAR-5 ovarian, 102%; with OVCAR-4 ovarian, 79.4%; in the test with SK-OV-3 ovarian, 82.7%. Further, the growth in the test on IGROV1 ovarian was 67.4%; with OVCAR-3 ovarian, 84.8%; in the test with HS 578T breast it was 102%; in the test with NCI/ADR-RES ovarian, 81.9%.
For `O=C1Nc2c(ccc(Cl)c2Cl)/C1=C/c1ccc(F)cc1`, the growth in the test on SR leukemia is 73.9%; with RPMI-8226 leukemia, 96.5%; with OVCAR-8 ovarian, 97.9%; with OVCAR-5 ovarian it was 84.4%; with OVCAR-4 ovarian it was 73.8%; with SK-OV-3 ovarian, 89.7%. For the same compound, the growth in the test with IGROV1 ovarian is 42.8%; in the test on OVCAR-3 ovarian it was 83.5%; in the test with HS 578T breast, 73.8%; in the test with NCI/ADR-RES ovarian, 94%.
On to `COc1cc(NCC(O)CN(CC(C)C)C2CCCC2)c2ncccc2c1` (stereo not given), for which the growth in the test on SR leukemia is 80.1%; in the test on RPMI-8226 leukemia it was 94.6%; in the test with OVCAR-8 ovarian, 86.5%; in the test on OVCAR-5 ovarian, 101%; in the test with OVCAR-4 ovarian, 42.3%; in the test on SK-OV-3 ovarian, 93.3%. Also, the growth in the test on IGROV1 ovarian was 88.8%; in the test with OVCAR-3 ovarian it was 63.7%; in the test with HS 578T breast it was 73.3%; with NCI/ADR-RES ovarian it was 89.2%.
As to `Cc1cccc(C)c1-c1cc(Cc2ccc(Cl)cc2)c(=O)[nH]n1`, the growth with SR leukemia was 4.66% (active); in the test with RPMI-8226 leukemia, 52.2%; with OVCAR-8 ovarian it was 97.1%; with OVCAR-5 ovarian, 96.5%; in the test with OVCAR-4 ovarian, 97.6%; with SK-OV-3 ovarian, 103%. The growth with IGROV1 ovarian is 77.6%; in the test with OVCAR-3 ovarian it was 103%; in the test on HS 578T breast, 94%; in the test with NCI/ADR-RES ovarian it was 96.1%.
Regarding `O=C(NCCN1CCOCC1)OCc1nc2nc(Cl)nc(N3CCOCC3)c2[nH]1`, the growth in the test on SR leukemia was -0.969% (active); with RPMI-8226 leukemia it was 8.39% (active); in the test with OVCAR-8 ovarian, 7.4% (active); in the test on OVCAR-5 ovarian, 93.3%; in the test on OVCAR-4 ovarian, 45.7%; in the test on SK-OV-3 ovarian, 30.7%. For the same compound, the growth in the test with IGROV1 ovarian is 17.6%; with OVCAR-3 ovarian, -2.86% (active); in the test on HS 578T breast, 14.3%; with NCI/ADR-RES ovarian, 6.61% (active).
On to `CN1CCN(c2ccc(NC3=C(Cl)C(=O)c4ncccc4C3=O)cc2C#N)CC1`, for which the growth was 3.52% (active) in the test with SR leukemia; 37.7% in the test on RPMI-8226 leukemia; 26.8% in the test on OVCAR-8 ovarian; 73.5% in the test on OVCAR-5 ovarian; -97.7% (active) in the test on OVCAR-4 ovarian; 86.3% with SK-OV-3 ovarian. Also, the growth is -29.1% (active) in the test with IGROV1 ovarian, -63.7% (active) in the test on OVCAR-3 ovarian, 61.4% in the test with HS 578T breast and 73.1% in the test on NCI/ADR-RES ovarian.
